Screens as filed in PubChem.
The list is not random: actives were taken first. Their share in the collection is about 7.3%.
Tau FP inhib = blocks human tau fibril formation measured by polarization | P10636 | 280,000 tested, 0.39% active | K18 P301L tau heparin fibrillization, Alexa594 FP, 6 h | AID 1468 | Potency, µM (top dose mostly 57.7 µM), without a hit: top-dose activity, negative = inhibition, actives largely listed as inhibitors; also: nearly all actives have a fitted effect of over 55% in size
Target sequence (P10636 561-689 P618L limits assumed): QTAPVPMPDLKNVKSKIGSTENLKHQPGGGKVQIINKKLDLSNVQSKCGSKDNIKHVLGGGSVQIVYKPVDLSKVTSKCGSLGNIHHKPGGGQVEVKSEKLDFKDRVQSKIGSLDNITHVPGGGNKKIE
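Recombinant K18 P301L […], labeled with Alexa 594 at 0.24 uM over 15 uM unlabeled; heparin inducer 20 uM final; 37 C, 6 hr; FP endpoint.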
VP16 counter = inhibits Gal4-VP16 luciferase reporter, ROR gamma counter-screen | AID 2546 | Drosophila S2 Gal4-VP16 UAS-luciferase, luminescence, 20 h | Potency, µM (highest dose often 53.6 µM), for the others: at the top dose activity, negative = inhibition, actives largely listed as inhibitors | 310,000 tested, 3.5% active;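 also: Gal4-VP16 expression switched on by copper sulfate through the metallothionein promoter; nearly all actives have a fitted effect of over 50% in size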
RORgamma inh = blocks mouse ROR gamma transcriptional activity; P51450; Drosophila S2 Gal4-RORgamma UAS-luciferase reporter, 20 h; Potency, µM (highest dose often 53.6 µM), inactives show at the top dose activity change, negative = inhibition, actives largely listed as inhibitors; 310,000 tested, 5.4% active; AID 2551; also: nearly all actives have a fitted effect of over 60% in size
Target sequence (P51450 whole entry, looked up, the tested form may be a part): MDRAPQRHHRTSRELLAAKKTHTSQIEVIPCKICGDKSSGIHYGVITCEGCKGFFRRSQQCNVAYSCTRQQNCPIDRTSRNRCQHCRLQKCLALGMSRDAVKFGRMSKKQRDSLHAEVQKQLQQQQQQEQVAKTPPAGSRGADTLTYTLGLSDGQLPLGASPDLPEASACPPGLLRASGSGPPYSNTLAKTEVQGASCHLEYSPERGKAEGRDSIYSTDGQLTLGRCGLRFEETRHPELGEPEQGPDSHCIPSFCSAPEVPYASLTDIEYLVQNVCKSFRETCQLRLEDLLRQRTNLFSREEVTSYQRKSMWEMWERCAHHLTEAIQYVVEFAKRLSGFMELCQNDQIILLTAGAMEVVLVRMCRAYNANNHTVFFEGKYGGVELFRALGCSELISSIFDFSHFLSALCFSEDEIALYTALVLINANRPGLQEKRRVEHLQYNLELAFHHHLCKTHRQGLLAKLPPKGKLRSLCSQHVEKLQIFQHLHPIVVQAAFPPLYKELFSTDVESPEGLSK
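A Gal4/UAS one-hybrid system in insect cells: metallothionein-promoter Gal4–ROR gamma fusion plus Photinus luciferase reporter. Copper sulfate 700 uM final, 20 hr ambient incubation, luminescent detection after 10 min with reagent.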
Tau fibril ThT = inhibitors of human tau fibril formation, thioflavin T binding; P10636; recombinant tau K18 P301L, heparin-induced fibrillization, ThT fluorescence; Potency, µM (series often up to 57.4 µM), without a hit: at the top dose activity, negative = inhibition, usual class: inhibitors; 270,000 tested, 2.1% active; also: nearly all actives have a fitted effect of over 55% in size
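Tau K18 P301L fragment (15 uM unlabeled plus 0.24 uM Alexa 594-labeled) in 100 mM sodium acetate pH 7 with compound, fibrillization induced by 20 uM heparin for 6 hr at 37 C. Thioflavin T (30 uM) added, fluorescence read after 1 hr (ex 450, em 510 nm).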
Tau fluor counter = counter-screen for tau fibril formation inhibitors. tau K18 P301L Alexa594 fluorescence, heparin fibrillization. Potency, µM (top dose mostly 57.7 µM), without a hit: at the highest dose activity change, negative = decrease. 280,000 tested, 0.93% active. AID 1463; also: nearly all actives have a fitted effect of over 55% in size
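Human tau K18 P301L (15 uM unlabeled, 0.24 uM Alexa 594-labeled) in 100 mM sodium acetate pH 7 with 20 uM heparin, 6 hr at 37 C. ThT 30 uM added, 1 hr ambient; Alexa 594 FP and total fluorescence read at 555/632 nm.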
* marks the source's active call; other numbers are inactive results; ? = inconclusive; . = not tested or not shown; [ ] = dose if it differs, or a comment. Calls follow the shape of the dose curve; as a rule, active = well fitted curve in the direction sought with a large enough effect; inconclusive = small, poorly fitted or top-dose-only effect, or another doubt; inactive = no such curve, though single readings can be large; an effect the other way counts as inactive or inconclusive. % is scaled to controls: 0 for no effect and ±100 for the full control effect; potency is read from the fitted curve at half-maximal effect.

SMILES | Tau FP inhib | VP16 counter | RORgamma inh | Tau fibril ThT | Tau fluor counter
O=C(Nc1ccccc1C(=O)N/N=C/c1ccncc1)c1ccccc1 | -6% | ? | 8.9µM* | -14% | -26%
CCOC(=O)c1sc2nc3c(SCCC#N)cc(C(=O)c4cc(F)ccc4O)cn3c(=O)c2c1C | -16% | 4% | -14% | ? | ?
COc1ccc(NC(=O)CN(C)C(=O)CN2C(=O)c3ccc([N+](=O)[O-])cc3C2=O)cc1 | . | -5% | -42% | . | .
Cc1ccc(CNc2nc(-c3ccco3)nn2C(=O)c2ccccc2[N+](=O)[O-])cc1 | 7% | . | . | -10% | ?
CCOC(=O)c1sc(NC(=O)CSC(=S)N2CCOCC2)nc1C | -4% | -16% | 6% | 1% | -7%
COc1ccc(C2CC(=O)N3CN(Cc4ccco4)CSC3=C2C#N)cc1 (configuration not stated) | ? | 3% | -10% | 25µM* | -23%
CNC(=S)N/N=C1\C(=O)c2cccc3cccc1c23 | -6% | 2.5µM* | 0.5µM* | ? | ?
O=C(CCn1c(=O)c2ccccc2n(CC(=O)NCCC2=CCCCC2)c1=O)NCc1ccco1 | 6% | 13% | 6% | -1% | 3%
COc1ccc(CCNC(=O)c2cc([N+](=O)[O-])cc([N+](=O)[O-])c2)cc1OC | . | 8% | -26% | . | .
FC(F)(F)c1cnc(C(c2ccccn2)c2ncn[nH]2)c(Cl)c1 (configuration not stated) | -5% | -24% | 11µM* | -6% | -1%
C=CCn1c(-c2ccccc2OC)n[nH]c1=S | 2% | ? | 11µM* | -2% | 1%
CCc1ccc(S(=O)(=O)c2nnn3c2nc(Nc2ccc(F)cc2)c2cc(Cl)ccc23)cc1 | 14µM* | . | . | -1% | ?
Nc1n[nH]c(N)c1N=Nc1ccccc1F | . | -11% | -13% | . | .
COc1cc(/C=N/NC(=O)Cc2ccccc2)cc([N+](=O)[O-])c1O | . | 1% | 3% | . | .
Cc1nc(NCc2ccccc2)c2nc(-c3ccccc3)n(CCN3CCCCC3)c2n1 | 5% | -15% | 11µM* | -14% | -13%
CSc1ccccc1NC(=S)NC1CCCC1 | . | 7.1µM* | 6.3µM* | . | .
CCOc1ccc(C(=O)Cn2c(=O)n3nc(CCn4nc(C)cc4C)nc3c3cc(OC)c(OC)cc32)cc1 | 1% | . | . | -1% | 2%
O=C(NC1CCCCC1)c1sc(=S)n2c1[nH]c(=O)c1ccccc12 | 12% | -10% | 26% | 14µM* | ?
CSC(=Nc1ccccc1)C(C#N)c1nc2ccccc2[nH]1 (configuration not stated) | -10% | -14% | 5.6µM* | 0% | -27%
CSc1ccc(/C=C2/C(=N)N3N=C(CC(=O)N4CCCC4)SC3=NC2=O)cc1 | . | 2% | -13% | . | .
Cc1cccc(N/N=C(\C=N\N)C(=O)c2ccc(Br)cc2)c1 | ? | -4% | 7% | 14µM* | 11µM*[quencher]
O=C(NN=C1c2ccccc2-c2ccccc21)c1ccccc1Br | -1% | 10µM* | 7.1µM* | 7% | 4%
COc1cc2[nH]c(=S)n(C3CC3)c(=O)c2cc1OC | 6% | 18µM* | 3.5µM* | 2% | 7%
Cc1cccc(NC(=O)c2sc3nc4c(cc3c2N)CN(C(C)C)CC4)c1 | -13% | . | . | 13µM* | 18µM*[quencher]
CCCCc1ccc(/C(C)=N/Nc2cc(N3CCOCC3)nc(C)n2)cc1 | . | ? | 13µM* | . | .
SMILES | Tau FP inhib | VP16 counter | RORgamma inh | Tau fibril ThT | Tau fluor counter
CCOc1cccc(-c2cc(=O)[nH][nH]2)c1 | ? | 10% | 24% | 3.5µM* | -21%
COC(=O)c1ccc(OCC2c3cc(OC)c(OC)cc3CCN2C(=O)Cc2ccc(OC)c(OC)c2)cc1 (configuration not stated) | 1% | . | . | -5% | -5%
CCOc1cc(/C=C2\C(=O)N(Cc3ccc(C)cc3)C(C)=C2C(=O)OC)ccc1O | ? | -3% | 53% | 25µM* | ?
O=C(CCc1nc2ccccc2c(=O)[nH]1)NCc1ccco1 | -3% | 12% | 2% | -2% | -2%
Cc1ccc(-n2[nH]c(C)c(C=Nc3ccc4[nH]c(=O)[nH]c4c3)c2=O)cc1 | 19% | ? | 22%[10 µM] | ? | ?
CCc1ccc(/C=N/NC(=O)c2cc(C3CC3)nc3ccccc23)s1 | 0% | 1.8µM* | 1.3µM* | -11% | -21%
Cc1ccc(NC(=O)c2sc3nc(-c4ccc(F)cc4)cn3c2C)c(C)c1 | -9% | . | . | ? | -6%
CCc1[nH]nc2c1C(c1ccsc1)C(C#N)=C(N)O2 (configuration not stated) | -3% | -10% | -12% | -14% | -4%
Cc1ccc(/C=N/Nc2ccccn2)s1 | . | 11µM* | ? | . | .
Cc1nn(C)c(C(=O)NC(=S)Nc2ccccc2O)c1Cl | . | 3.2µM* | 2µM* | . | .
O=C(Nc1nc2ccccc2n1CCOc1ccc(Cl)cc1)c1ccco1 | -9% | 2.5µM* | 1.4µM* | ? | -18%
CCOc1cc(-c2noc(N)c2C#N)cc(OCC)c1OCC | -7% | ? | 11µM* | -26% | -29%
CC(C)(C)CC(=O)Nc1nnc2n1CCS2 | -1% | . | . | -16% | -13%
C=CCOc1ccc(C2C(C#N)=C(N)N(N(C)C)C3=C2C(=O)CCC3)cc1 (configuration not stated) | . | -5% | 4% | . | .
O=C(O)Cc1ccc(NC(=S)NCc2ccco2)cc1 | -7% | -17% | 2% | 0% | 4%
C=CCN1C(=O)/C(=C2/Sc3ccccc3N2CC)SC1=S | . | -21% | -29% | . | .
CCc1nn2c(=O)c(S(=O)(=O)Nc3ccc(C)c(C)c3)c(C)nc2s1 | -10% | . | . | -2% | -8%
Cc1c(C(=O)N(C)C)sc2c1c(=O)n(-c1ccc(Cl)c(Cl)c1)c(=O)n2Cc1ccc(F)cc1 | -6% | . | . | 8% | -5%
O=C(Nc1nc(-c2ccc(Cl)s2)cs1)c1cccs1 | ? | -3% | ? | ? | 28µM*[quencher]
C/C(=C\C(=O)OCCCCCCCCC(=O)O)C[C@@H]1OCC(C[C@H]2O[C@H]2[C@@H](C)[C@H](C)O)[C@@H](O)[C@H]1O (some centres not stated) | . | -3% | 30% | . | .
CCN(CC)c1ccc(/C=N/NC(=O)CNC(=O)C2COc3ccccc3O2)c(O)c1 (configuration not stated) | . | 2.8µM* | 2.8µM* | . | .
COc1ccc(-c2n[nH]c(=S)nc2-c2ccc(OC)cc2)cc1 | . | ? | 7.1µM* | . | .
CCC1CN(C(=O)N2CCC(C(=O)N3CCN(c4cc(C)ccc4C)CC3)CC2)c2ccccc2O1 (configuration not stated) | 15% | . | . | -9% | ?
COCCN(C(=S)Nc1ccc(C)cc1)C(C)c1ccco1 (configuration not stated) | -1% | -14% | ? | -3% | -5%
COc1cc(SC)ccc1C(=O)NCCOc1ccc(Cl)cc1 | 6% | 0% | ? | ? | -12%
O=C(NC(Nc1nc2ccc([N+](=O)[O-])cc2s1)(C(F)(F)F)C(F)(F)F)c1ccccc1Cl | 5% | 0.89µM* | 6.3µM* | ? | ?
